LmPK inh = LmPK (Leishmania mexicana) enzyme inhibition; Q27686; purified LmPK, Kinase-Glo ATP luminescence, 1 h; Potency, µM (series often up to 57.5 µM), for the others: at the top dose activity change, negative = inhibition, actives largely listed as inhibitors; actives 0.37% (n = 290,000); AID 1721; further: potency means the concentration at half of the fitted maximal effect
Target sequence (Q27686 whole entry, looked up): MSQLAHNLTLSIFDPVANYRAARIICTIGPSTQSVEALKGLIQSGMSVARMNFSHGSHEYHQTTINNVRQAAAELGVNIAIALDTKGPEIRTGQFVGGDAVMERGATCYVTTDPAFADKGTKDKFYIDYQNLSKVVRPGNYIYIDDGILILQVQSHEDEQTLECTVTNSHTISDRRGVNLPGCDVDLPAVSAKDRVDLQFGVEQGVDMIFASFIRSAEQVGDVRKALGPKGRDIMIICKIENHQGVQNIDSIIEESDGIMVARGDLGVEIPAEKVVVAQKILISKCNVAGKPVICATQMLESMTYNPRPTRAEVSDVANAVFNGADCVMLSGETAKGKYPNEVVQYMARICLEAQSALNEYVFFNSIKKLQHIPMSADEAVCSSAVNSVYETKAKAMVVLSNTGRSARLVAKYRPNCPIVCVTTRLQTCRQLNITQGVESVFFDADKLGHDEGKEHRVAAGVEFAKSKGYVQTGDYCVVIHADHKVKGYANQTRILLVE
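Pyruvate kinase activity monitored as ATP production (luciferase luminescence). Conditions: 0.1 nM enzyme, 0.5 mM PEP, 0.1 mM ADP, 1 h, RT; normalized against uninhibited and no-enzyme wells.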
VACV mCherry inh = vaccinia inhibition (mCherry reporter); Vaccinia virus mCherry reporter infection, fluorescence; Potency, µM (series often up to 36.5 µM), inactives show at the top dose activity change, negative = inhibition, hits mostly inhibitors; actives 0.63% (n = 310,000); calls by dose curve; tested in A549 cells; further: potency means the concentration at half of the fitted maximal effect; nearly all actives have a fitted effect of over 35% in size
VACV Venus inh = inhibitors of vaccinia virus (Venus reporter) | Vaccinia virus Venus reporter expression, fluorescence | Potency, µM (titrated, usually from 36.5 µM), without a hit: at the top dose activity change, negative = inhibition, usual class: inhibitors | actives 0.46% (n = 330,000) | AID 720580; calls by dose curve; tested in A549 cells; further: potency means the concentration at half of the fitted maximal effect; nearly all actives have a fitted effect of over 30% in size
HCMV antiviral = human cytomegalovirus inhibition; actives 4.5% (n = 410,000); activity change, negative = inhibition, % at 57.5 µM; HFF cells, HCMV-luciferase reporter, 72 h; active compounds read low; AID 1259415; in the data active means activity change below about -60%; inconclusive means no clear call, values can overlap the other calls; inactive means above about -39%
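After 16 h attachment at 37C, HFF cells received test compound and HCMV-luciferase (1 PFU/cell); reporter luminescence read 72 h later, data normalized against buffer-only and known inhibitor Salinomycin.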
TbPYK inhibitor = T. brucei pyruvate kinase inhibition | TbPYK enzyme, Kinase-Glo Plus ATP luminescence, 45 min | Potency, µM (series often up to 76.8 µM), without a hit: top-dose activity, negative = inhibition, actives largely listed as inhibitors | actives 0.12% (n = 410,000) | AID 624173; further: potency means the concentration at half of the fitted maximal effect; nearly all actives have a fitted effect of over 50% in size
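Glycolytic pyruvate kinase of T. brucei was incubated with substrate, test compound and 130 uM ADP for 45 minutes at room temperature. Luminescent Kinase-Glo Plus signal was measured after 10 minutes.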
* hit, by the source's call; i = inactive; ? = inconclusive; . = no result given; [ ] = dose if it differs, or a comment. Sampled rows, rich in hits. Any-hit rate of the full collection: about 5%. Unless noted, the call rests on the fitted dose curve; in most records, active means well fitted curve in the direction sought with a large enough effect; inconclusive means small, poorly fitted or top-dose-only effect, or another doubt; inactive means no such curve, though single readings can be large; an effect the other way counts as inactive or inconclusive. On the % scale 0 is the no-effect control and ±100 the full control effect.

SMILES	LmPK inh	VACV mCherry inh	VACV Venus inh	HCMV antiviral	TbPYK inhibitor
CC1CCc2c(sc3ncnc(NCCN4CCOCC4)c23)C1 (stereo not given)	-6.2%	-5.3%	-16.6%	-15.1	-4.8%
Cc1ccc(S(=O)(=O)N(C)C)cc1NC(=O)Nc1ccccc1F	-4.3%	i	-18.1%	-34.4	1.8%
CCCNC(=O)C1(C)CCCN(C(=O)COc2ccc(Cl)cc2Cl)C1 (stereo not given)	.	-2.0%	-6.3%	-100.0*	0.5%
CC(C)OC(=O)c1c2c(n3ccccc13)C(=O)c1ccccc1C2=O	4.3%	?	-15.0%	5.1	-1.5%
CCc1ccc2oc(C(=O)N3CCN(c4ccccc4OC)CC3)cc(=O)c2c1	6.7%	-9.5%	-27.5%	6.3	-24.1%
CCN1CCN(C(=O)c2cc(COc3ccc(C(C)=O)cc3OC)on2)CC1	6.2%	-0.7%	-9.6%	128.6	-8.0%
CCc1ccc(Nc2sc(C(=O)c3ccc(F)cc3)c(N)c2S(=O)(=O)c2ccccc2)cc1	.	-5.3%	-21.0%	17.8	3.3%
Fc1ccc(CNC(=S)Nc2ccc(Cl)cc2)cc1	3.4%	-3.5%[1.46 µM]	?	?	7.7%
COc1ccc(NC(=O)CSc2ccc(-c3ccco3)nn2)cc1	-0.6%	-16.6%	-11.4%	-65.9*	-3.7%
CC1(C)C=Cc2cc(-c3coc4cc(O)cc(O)c4c3=O)cc(O)c2O1	.	-16.2%	-3.3%	-60.6*	-1.2%
CN(C)c1ccc(C(C(=O)NCc2ccccc2)N(Cc2ccco2)C(=O)c2snc(C(N)=O)c2N)cc1 (stereo not given)	1.1%	-26.9%	3.9%	-76.4*	0.3%
C/C(=N\NC(=O)c1ccoc1C)c1ccccc1	14.1µM*	i[7.34 µM]	-8.4%[7.34 µM]	49.2	-17.3%
O=[N+]([O-])c1ccc(NC(=S)NCCc2ccccc2)cc1	0.0%	-24.2%	?	-96.5*	-11.1%
CS(=O)(=O)c1ccc(Cl)c(NC(=O)COC(=O)CNC(=O)c2ccccc2)c1	-1.9%	2.4%	-2.4%	4.5	-4.0%
CC(=O)c1ccc(N2C(=O)C3C(C2=O)C(C(=O)c2ccc(Cl)cc2)N2CCCC32)cc1 (stereo not given)	4.0%	-2.3%	25.3%	26.6	-20.1%
COc1ccccc1CNc1nc(NCc2ccccc2SC)c2sccc2n1	.	?	?	-77.4*	-1.8%
O=C(Nc1nccs1)c1cn2ccccc2n1	25.1µM*	.	.	16.9	-4.0%
COC(=O)C1CCN(C(=O)COC(=O)c2oc3ccccc3c2C)CC1	.	-25.8%	-12.5%	2.4	7.0%
O=C(Nc1cn(-c2ccccc2)nc1-c1ccc(F)cc1)c1ccccc1	-0.2%	-4.6%	-22.4%	-60.7*	-0.5%
CCCCn1nnnc1SCC(=O)NC1CCCCC1	-5.3%	-9.7%	8.8%	-98.9*	7.3%
COc1ccccc1Nc1c2c(nc3ccc(NC(=O)c4ccc(N(C)C)cc4)cc13)CCCC2	.	-24.1%[7.34 µM]	-12.3%[7.34 µM]	-101.0*	-3.4%
CC(=C/c1ccccc1)/C=N/NC(=O)c1ccc2nc[nH]c2c1	-3.3%	-14.9%	-14.2%	?	-13.0%
Cc1ccccc1CN(C)C(=O)COC(=O)c1ccc2[nH]c(C)c(C)c2c1	.	i	-24.5%	-13.4	-2.8%
COc1ccc(NC(=O)c2ccccc2SC)cc1OC	-3.7%	.	-4.7%	9.9	-12.9%
COC(=O)c1ccc(COC(=O)C2CCN(S(=O)(=O)c3ccc(C)c(C)c3)CC2)o1	.	-14.0%	-12.7%	.	1.0%
SMILES	LmPK inh	VACV mCherry inh	VACV Venus inh	HCMV antiviral	TbPYK inhibitor
CCN(CC)S(=O)(=O)c1cccc(-c2nnc(SCCCC(=O)c3ccccc3)o2)c1	4.7%	.	.	-23.6	.
Cc1ccc(-n2c(C)c([N+](=O)[O-])c3ccc(O)c(CN(C)C)c32)cc1	8.1%	.	.	-93.0*	0.3%
CCCOc1ccc(N2CC(C(=O)Nc3cccc(Cl)c3Cl)CC2=O)cc1 (stereo not given)	.	?	-22.5%	-87.5*	-0.9%
CCCCCCNc1c([N+](=O)[O-])cc(C)cc1[N+](=O)[O-]	.	.	.	-68.9*	4.2%
Cc1ccc(-n2c(C)cc(/C=N/NC(N)=S)c2C)cc1	2.4%	?	?	-14.6	-4.3%
Cc1ccc2c(c1)nnn2C1CCN(CC(=O)N2c3ccccc3CC2C)CC1 (stereo not given)	2.1%	-7.6%	-16.3%	-76.1*	1.8%
Cc1nc(C(F)(F)F)ccc1C(=O)N1CCC1(C)C(=O)NS(=O)(=O)c1c(C)noc1C (stereo not given)	.	52.1%	11.8%	-8.6	-1.6%
CCCCOc1ccc(C(=O)NCC(=O)NC2CC2)cc1	.	i	-14.1%	-15.6	-0.6%
COc1nc(N(C)S(=O)(=O)c2ccc(C)cc2)nc(C)c1Cl	5.5%	.	.	-60.9*	0.2%
Cn1nccc1-c1ccc(C(=O)Nc2cccc(NS(C)(=O)=O)c2)c2occc12	.	4.5%	-14.9%	225.4	0.2%
